Results as given in PubChem BioAssay (NCI).
This is part of a sample that, as a whole, favours compounds with a hit. Of some 83,000 tested, about 20% had one in any assay.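 Percent growth is the endpoint: 0 to 100 indicates growth inhibition (40 means 60% inhibition), 0 means no net growth, and negative values indicate cell death.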 Unmarked numbers belong to inactive results. Calls of active or inactive are those of the source. How the source made its calls: active means growth percent below 10; inactive means the rest.

Assays:
Assay in all cases: NCI-60 one-dose screen, 48 h (100 = growth as untreated, 0 = no growth, -100 = all killed)
Details in all cases: 10 µM unless noted
NCI-H23 lung = tested on: NCI-H23 lung
NCI-H226 lung = tested on: NCI-H226 lung
NCI-H322M lung = tested on: NCI-H322M lung
HOP-62 NSCLC = tested on: HOP-62 NSCLC
NCI-H460 lung = tested on: NCI-H460 lung
NCI-H522 lung = tested on: NCI-H522 lung
A549/ATCC NSCLC = tested on: A549/ATCC NSCLC
786-0 renal = tested on: 786-0 renal
COLO 205 colon = tested on: COLO 205 colon
DU-145 prostate = tested on: DU-145 prostate
K-562 leukemia = tested on: K-562 leukemia
MALME-3M melanoma = tested on: MALME-3M melanoma
MDA-MB-231 breast = tested on: MDA-MB-231 breast
RXF 393 renal = tested on: RXF 393 renal
SF-268 CNS = tested on: SF-268 CNS
SF-295 CNS = tested on: SF-295 CNS
SF-539 CNS = tested on: SF-539 CNS
UACC-257 melanoma = tested on: UACC-257 melanoma
M14 melanoma = tested on: M14 melanoma

Row | Structure (SMILES) | growth (NCI-H23 lung) | growth (NCI-H226 lung) | growth (NCI-H322M lung) | growth (HOP-62 NSCLC) | growth (NCI-H460 lung) | growth (NCI-H522 lung) | growth (A549/ATCC NSCLC) | growth (786-0 renal) | growth (COLO 205 colon) | growth (DU-145 prostate) | growth (K-562 leukemia) | growth (MALME-3M melanoma) | growth (MDA-MB-231 breast) | growth (RXF 393 renal) | growth (SF-268 CNS) | growth (SF-295 CNS) | growth (SF-539 CNS) | growth (UACC-257 melanoma) | growth (M14 melanoma)
1 | N=c1nc(N2CCCCC2)cc(N)n1O | 115% | 92.7% | 126% | 101% | 113% | 103% | 103% | 117% | 106% | 114% | 116% | 145% | 108% | 108% | 109% | 103% | 116% | 99.8% | 123%
2 | CC(C)[C@@]12C[C@@H](OC(=O)C3CO3)[C@@](C)(O1)[C@@H]1CC[C@@H](C)[C@H]1[C@@H]2OC(=O)/C=C/c1ccccc1 (stereo partly specified) | 85.9% | 68.3% | 83.9% | 76.6% | 101% | 72.8% | 75.7% | 95.5% | 107% | 107% | 105% | 84% | 76.6% | 67% | 67.2% | 101% | 90.7% | 74.7% | 101%
3 | COc1ccc(-c2cc(-c3cn(-c4cccc(Cl)c4)nc3-c3ccc(OC)cc3)[nH]c(=S)n2)cc1 | 83% | 85.8% | 95.5% | 99.1% | 33.5% | 77.7% | 50.4% | 96.5% | 86.6% | 50.1% | 101% | 90.9% | 67.7% | 102% | 70.6% | 93% | 92.2% | 71.5% | 92%
4 | COc1cc(NCC(O)CN(CC(C)C)CC(C)C)c2ncccc2c1 (stereo unspecified) | 82% | 74.9% | 95.6% | 84.8% | 95.4% | 55.9% | 91.6% | 85% | 81% | 113% | 59.6% | 89.6% | 85.5% | 51.5% | 98.5% | 91.9% | 102% | 77.2% | 87.7%
5 | C[C@H](NC(=O)c1snnc1C1CC1)c1c(F)cccc1Cl | 97.3% | 96.1% | 123% | 107% | 110% | 94.2% | 101% | 112% | 219% | 127% | 115% | 119% | 105% | -22.6% (active) | 114% | 96.8% | 96.6% | 115% | 116%
6 | COc1ccc2c(c1)C1=NN(C(=O)CO)[C@H](c3ccc(OC(F)(F)F)cc3)[C@@H]1CC2 | 92.2% | 84.5% | 130% | 97.4% | 103% | 82.6% | 89.3% | 103% | 110% | 105% | 102% | 101% | 94.7% | -19.9% (active) | 94.8% | 90.4% | 93.2% | 123% | 115%
7 | COc1cc2c(c(OC)c1O)C(=O)C(OC)C(c1ccc(O)c(O)c1)O2 (stereo unspecified) | 24.7% | 16.8% | 37% | 42.3% | 4.55% (active) | -11.9% (active) | 17.7% | 17% | 88% | 5.45% (active) | 6.8% (active) | 52.2% | -8.18% (active) | 17.1% | 24.6% | -6.27% (active) | -23% (active) | 69.1% | -3.36% (active)
8 | CCN1C(=O)N(CC)C2C1NC(=O)N2/N=C/C=C/c1ccccc1 (stereo unspecified) | 64.5% | 74.9% | 63.8% | 41.3% | 24.4% | 2.08% (active) | 45.4% | 33% | 27.4% | 68.1% | 17% | 50.6% | 71.5% | 32.3% | 59.7% | 34.9% | 25% | 35.8% | 28.5%
9 | C[C@@H]1CC2C3CCC4=CC(=O)C=C[C@]4(C)[C@@]3(Cl)[C@@H](O)C[C@]2(C)[C@@]1(OC(=O)c1ccco1)C(=O)CCl (stereo partly specified) | 66.5% | 62.8% | 74.3% | 94.4% | 62.1% | 73.9% | 33.6% | 80.5% | 111% | 79% | 56.7% | 87.7% | 72.2% | 77.7% | 53.7% | 64.4% | 53% | 96.4% | 82%
